From PubChem BioAssay AID492953 (The Scripps Research Institute Molecular Screening Center, 2010)
Out of some 340,000 compounds screened, about 4,200 (1.2%) were called active.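 The calls were made as follows: active = inhibition above the mean of all tested compounds plus 3 SD (cut at about 24% in these data); inactive = the rest.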 Many of the other results were omitted from the sample, so actives are more common in it than they were.

target: Platelet-activating factor acetylhydrolase IB subunit alpha2 (Homo sapiens) (UniProt P68402); assay: inhibition of PAF acetylhydrolase 1b subunit 2 – biochemical, fluorescence polarization, human, primary screen (AID 492953); conditions: recombinant PAFAH1B2, FP-rhodamine activity probe, at 3.39 µM, hits give high values;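 also: 0% = enzyme with DMSO and 100% = wells lacking PAFAH1B2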
Sequence (P68402 whole entry, looked up): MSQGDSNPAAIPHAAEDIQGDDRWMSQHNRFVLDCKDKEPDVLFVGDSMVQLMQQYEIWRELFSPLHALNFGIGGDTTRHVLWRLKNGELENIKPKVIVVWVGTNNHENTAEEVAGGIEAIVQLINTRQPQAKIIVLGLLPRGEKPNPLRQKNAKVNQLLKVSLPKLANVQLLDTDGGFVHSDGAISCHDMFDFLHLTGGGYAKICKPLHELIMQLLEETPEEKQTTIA

Structure (SMILES)	inhibition
Nc1ccc(C(=O)N/N=C2/CN3CCC2CC3)cc1	-0.84% (inactive)
CN(C)CC1CCCCC1OC(=O)c1ccc(Cl)c(Cl)c1 (stereo not given)	-0.45% (inactive)
O=C(OCCN1CCOCC1)C1(c2ccccc2)CCCC1	36.1% (active)
CCOC(=O)C1(c2ccccc2)CCN(CC(O)c2ccc(NC(C)=O)cc2)CC1 (stereo not given)	0.73% (inactive)
O=C(NCC(c1cccnc1)N1CCN(c2ccccc2)CC1)Oc1ccccc1 (stereo not given)	4.28% (inactive)
CCC(=NCc1ccco1)c1c(O)n(Cc2ccccc2)c(=O)[nH]c1=O	3.82% (inactive)
O=C(N/N=C/c1c(O)n(Cc2ccccc2)c(=O)[nH]c1=O)c1ccccc1	18.9% (inactive)
Cc1ccc(N(C)C(=O)Oc2cccc3ccc(C)nc23)cc1	2.03% (inactive)
Cc1ccc2c(c1)=C/C(=C\c1c(O)[nH]c(=O)[nH]c1=O)C(=O)N=2	24.9% (active)
CCC(C)(O)C(=O)OC1C(=O)OC2CC3C(C)=CC(=O)C(O)C3(C)C3C4(O)OCC23C1C(C)C4O (stereo not given)	-0.05% (inactive)
O=C(CSC1c2ccccc2-c2ccccc21)N/N=C/c1ccccc1	8.06% (inactive)
CC/C(=N\NC(=O)c1ccccc1O)c1c(O)n(Cc2ccccc2)c(=O)[nH]c1=O	26.1% (active)
CCCCCn1c(=O)c(C(=O)Nc2c(C)n(C)n(-c3ccccc3)c2=O)c(O)c2ccccc21	-3.03% (inactive)
O=c1[nH]c(O)c(C=Nc2cc(F)cc(F)c2)c(=O)[nH]1	-5.42% (inactive)
Cc1ccc(Cn2c(C)c3cnn(CC(=O)N4CCC5(CC4)OCCO5)c(=O)c3c2C)cc1	4.99% (inactive)
Cc1cccc(OP(=O)(Oc2cccc(C)c2)OC(c2ccccc2)C(F)(F)F)c1 (stereo not given)	10.7% (inactive)
CNC(=O)O/N=C(\N)Cc1csc2ccc(Cl)cc12	71.7% (active)
CCCCCCN=C(CC)c1c(O)n(CCCC)c(=O)[nH]c1=O	5.01% (inactive)
CNC(=O)O/N=C(\N)Cc1csc2ccccc12	7.09% (inactive)
c1ccc(CCN2CCC3(CC2)OCCO3)cc1	3.22% (inactive)
CC(C)(C)c1ccc(CN2C(=O)CN=C(c3ccccc3)c3ccccc32)cc1	88% (active)
N[C@@H](Cc1c[nH]c2ccccc12)c1nnc(SCc2c(F)cccc2Cl)o1	3.92% (inactive)
CC1=CC(=Cc2sc3ccccc3[n+]2C)C=C(C)O1	-0.8% (inactive)
CN(C)CC1Oc2ccccc2OC1(O)c1ccccc1 (stereo not given)	0.51% (inactive)
O=C1N=c2ccccc2=C/C1=C\c1c(O)[nH]c(=S)[nH]c1=O	3.53% (inactive)
